From PubChem BioAssay (NCI)
This is part of a sample that, as a whole, favours compounds with a hit. Of some 79,000 tested, about 15% had one in any assay. Values without a mark were called inactive. Calls of active or inactive are those of the source. Cut-off read from the data, not from the text of the source: active = growth inhibition above about 70%; inactive = the rest.

How the values were obtained:
[1] = NCI Yeast Anticancer Drug Screen. Data for the rad50 strain (AID 155);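 note: 0% = growth of vehicle-only cultures of the same strain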; conditions: S. cerevisiae rad50 strain growth inhibition, stronger effect = higher value
Summary of the method: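 Compounds were tested on a yeast strain with an engineered DNA damage repair alteration; the reported value is growth inhibition normalised to vehicle treatment.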

[2] = NCI Yeast Anticancer Drug Screen. Data for the mec2-1 strain (AID 157); conditions: S. cerevisiae mec2-1 strain, stronger effect = higher value
Summary of the method: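 Using mec2-1 yeast: add compound, measure growth, express inhibition versus vehicle-treated cultures.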

[3] = NCI Yeast Anticancer Drug Screen. Data for the sgs1 mgt1 strain (AID 161);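 note: 0% = growth of cultures given vehicle only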; conditions: S. cerevisiae sgs1 mgt1 strain, stronger effect = higher value
Summary of the method: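 Percent growth inhibition was derived by comparing compound-exposed mutant yeast with vehicle-exposed cultures. The strain carries alterations in DNA damage repair.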

[4] = NCI Yeast Anticancer Drug Screen. Data for the cln2 rad14 strain (AID 165);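 note: 0% = growth equal to vehicle treated cultures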; conditions: S. cerevisiae cln2 rad14 strain, stronger effect = higher value
Summary of the method: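 Yeast strain cln2 rad14, bearing defects in cell cycle control and DNA repair, serves as the test system; values reflect growth inhibition compared with vehicle.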

[5] = NCI Yeast Anticancer Drug Screen. Data for the bub3 strain (AID 167); conditions: S. cerevisiae bub3 mutant strain, stronger effect = higher value
Summary of the method: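 Growth of a checkpoint-deficient yeast mutant is measured after compound exposure. Values represent inhibition relative to vehicle.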

[6] = NCI Yeast Anticancer Drug Screen. Data for the mlh1 rad18 strain (AID 175); conditions: S. cerevisiae mlh1 rad18 strain growth inhibition, stronger effect = higher value
Summary of the method: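 Steps: expose repair-defective yeast to compound; measure growth; express inhibition against vehicle-treated controls.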

[7] = at 5.0 µM (retest, dose inferred, filed as 0.5)
[8] = at 50.0 µM (retest, dose inferred, filed as 5.0)

SMILES	growth inhibition [1, 7]	growth inhibition [1, 8]	growth inhibition ([1]; at 50.0 µM)	growth inhibition [2, 7] [%]	growth inhibition [2, 8]	growth inhibition ([2]; at 50.0 µM)	growth inhibition [3, 7]	growth inhibition [3, 8]	growth inhibition ([3]; at 50.0 µM)	growth inhibition [4, 7] [%]	growth inhibition [4, 8]	growth inhibition ([4]; at 50.0 µM)	growth inhibition [5, 7]	growth inhibition [5, 8]	growth inhibition ([5]; at 50.0 µM)	growth inhibition [6, 7]	growth inhibition [6, 8]	growth inhibition ([6]; at 50.0 µM)
CCOC(=O)/C(=C\c1cccc(Br)c1)C(C)=O	47%	100% (active)	92.8% (active)	51	99% (active)	94.9% (active)	47%	99% (active)	93.1% (active)	45	99% (active)	92.9% (active)	87% (active)	100% (active)	92.7% (active)	82% (active)	100% (active)	92.5% (active)
O=S(=O)(CCCCl)SCCCCl	11%	99% (active)	99.4% (active)	15	99% (active)	99.5% (active)	18%	100% (active)	99.5% (active)	23	99% (active)	99.7% (active)	22%	100% (active)	99.7% (active)	19%	99% (active)	99.5% (active)
CC(C)(C)N1C(=O)C(Cl)(C#N)C1c1ccccc1 (stereo not given)	7%	25%	43.5%	-4	8%	26.6%	-3%	27%	73.5% (active)	9	11%	19.9%	-1%	0%	-6.3%	-11%	26%	72.5% (active)
Nc1ccc2c(c1)Cc1c(Cl)cccc1-2	1%	95% (active)	96% (active)	3	96% (active)	54.4%	3%	90% (active)	89.4% (active)	-12	92% (active)	80.2% (active)	-3%	94% (active)	94.3% (active)	-1%	95% (active)	95.2% (active)
CC(=O)Nc1ccc(-c2nnc(SCC(=O)Nc3cccc(Cl)c3)o2)cc1	14%	45%	22.2%	1	39%	15.6%	10%	33%	55.6%	15	49%	-33.8%	8%	56%	73.7% (active)	2%	71% (active)	28.7%
CCOc1ccc2c(c1)n([O-])c1cc(Br)ccc1[n+]2=O	95% (active)	93% (active)	22.4%	49	85% (active)	86.3% (active)	72% (active)	95% (active)	88.2% (active)	35	90% (active)	49%	33%	92% (active)	78.6% (active)	91% (active)	93% (active)	85.8% (active)
COC(=O)/C(C#N)=C1\NC(=O)CC(c2ccccc2)C1C#N (stereo not given)	12%	20%	-25.2%	9	16%	-27.1%	21%	20%	9.25%	5	19%	-1.3%	10%	13%	-0.9%	23%	18%	-16.7%
CCc1ccc(/C=C/C(=O)C2CN(CC)CCC2(O)/C=C/c2ccc(CC)cc2)cc1 (stereo not given)	4%	99% (active)	91.5% (active)	2	99% (active)	92.8% (active)	2%	99% (active)	92% (active)	4	99% (active)	89.8% (active)	8%	98% (active)	91.2% (active)	13%	99% (active)	91.5% (active)
O=C(c1ccccc1)N1CCN(c2cccc(Cl)c2)CC1	0%	2%	29.2%	0	2%	0.45%	-2%	8%	12.7%	-1	10%	-26.1%	9%	93% (active)	77.4% (active)	1%	12%	16.3%
CSC(=S)NN=C1CCCC1	66%	97% (active)	87.5% (active)	57	98% (active)	83.7% (active)	61%	97% (active)	89.9% (active)	49	98% (active)	57.8%	78% (active)	98% (active)	94.8% (active)	58%	97% (active)	89.5% (active)
